Consider five molecules from PubChem BioAssay (EPA / NIEHS).

Records with an inconclusive call do not appear. Active and inactive are the calls of the source. Rule for the calls, unless noted: active = hit-call score of the fitted dose curve at least 0.9, where 1 is the maximum; inactive = score below 0.9.

Read-out in one test: CD69, CD69 (gene 969)
Briefly: BSK_SAg_CD69: BioMAP Diversity Plus: SAg Assay for CD69 Biomarker Activity (AID 2283089).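 For AC50: cell surface CD69 protein quantified by ELISA with fluorescence detection.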 To be noted: primary human HUVEC with PBMC; actives raise or lower the signal. An outline of the steps: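 Endothelial/PBMC co-culture; chemical added; 24 h incubation; CD69 ELISA with fluorescence detection; bidirectional fit vs DMSO.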

Read-out in test [1]: Monocyte Chemoattractant Protein-1 (MCP1), CCL2 (gene 6347)
Briefly: BSK_SAg_MCP1: BioMAP Diversity Plus: SAg Assay for Monocyte Chemoattractant Protein-1 (MCP1) Biomarker Activity (AID 2283090). The following applies: primary human HUVEC with PBMC; actives raise or lower the signal. The procedure, abridged:
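MCP-1 levels in the endothelial–PBMC SAg co-culture were quantified by ELISA at 24 h post-dosing; both increases and decreases versus DMSO scored. Cytotoxicity monitored by SRB total protein in parallel cultures.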

Read-out in test [2]: E-selectin (Homo sapiens) (UniProt P16581)
Briefly: BSK_SAg_Eselectin: BioMAP Diversity Plus: SAg Assay for Eselectin Biomarker Activity (AID 2283091). The following applies: primary human HUVEC with PBMC; actives raise or lower the signal. The procedure, abridged:
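Cell-surface E-selectin is read by ELISA at 24 h in the SAg co-culture of HUVEC and PBMC. Curves are fitted in both directions relative to DMSO. Parallel SRB total-protein staining tracks overt toxicity.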

Read-out in test [3]: Monokine induced gamma interferon (MIG), CXCL9 (gene 4283)
In words: BSK_SAg_MIG: BioMAP Diversity Plus: SAg Assay for Monokine induced gamma interferon (MIG) Biomarker Activity (AID 2283092). The following applies: primary human HUVEC with PBMC; actives raise or lower the signal. An outline of the steps: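 Measures CXCL9 protein by ELISA in a human vascular primary-cell co-culture (umbilical vein endothelium with PBMC) 24 h after chemical addition. Activity is scored up or down from the DMSO control.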

The nature of test [4]: BSK_SAg_PBMCCytotoxicity: PBMC Cytotoxicity Assessment in the BioMAP Diversity Plus: SAg Assay (AID 2283093).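 For AC50: PBMC superantigen activated with SEB plus TSST-1 one hour after compound addition.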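 Note: PBMC viability measured as Alamar Blue reduction fluorescence at 546/580 nm; fitted both ways against DMSO so a hit may be loss or gain of signal.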 The following applies: primary human HUVEC with PBMC. The procedure, abridged:
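Compound added to 75,000 PBMC/well for 1 h; SEB and TSST-1 then added at 20 ng/mL final each; 90 h incubation; Alamar Blue 6 h; read 546/580 nm ex/em. Activity fitted bidirectionally relative to DMSO baseline.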

Read-out in test [5]: Interleukin-8 (IL8), CXCL8 (gene 3576)
Briefly: BSK_SAg_IL8: BioMAP Diversity Plus: SAg Assay for Interleukin-8 (IL8) Biomarker Activity (AID 2283094). To be noted: primary human HUVEC with PBMC; actives raise or lower the signal. The procedure, abridged: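 In this co-culture of human umbilical vein endothelium with peripheral blood mononuclear cells, IL-8 is assayed by ELISA at 24 h. DMSO serves as baseline for bidirectional curve fitting.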

A short description of test [6]: BSK_SAg_SRB: Viability Assessment in the BioMAP Diversity Plus: SAg Assay (AID 2283096).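 Note: cells read one day after compound addition; hits may be either gain or loss of signal compared with DMSO.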 The following applies: primary human HUVEC with PBMC. An outline of the steps:
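Total protein by sulforhodamine B staining, 24 h after dosing, in HUVEC–PBMC co-culture; DMSO-referenced bidirectional fitting.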

Test [7] addresses human CYP1A1, CYP1A1 (gene 1543) (UniProt P04798). Briefly: NVS_ADME_hCYP1A1: NovaScreen (NVS) CYP450-related Enzyme Activity (ADME) Assay for human CYP1A1 (AID 2283100; active = hit-call score of the fitted dose curve at least 0.9, where 1 is the maximum). An outline of the steps:
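Chemicals were first tested in duplicate at 10 uM, and those passing a 30% inhibition threshold were rerun as concentration series topping at 20 uM. Fluorescence read-out of recombinant enzyme turnover after 1 h, relative to acetonitrile.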

In test [8] the target is human CYP2J2, CYP2J2 (gene 1573) (UniProt P51589). In words: NVS_ADME_hCYP2J2: NovaScreen (NVS) CYP450-related Enzyme Activity (ADME) Assay for human CYP2J2 (AID 2283106; active = hit-call score of the fitted dose curve at least 0.9, where 1 is the maximum). The procedure, abridged:
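Cell-free assay of recombinant CYP2J2 with a fluorogenic substrate, read 1 h after dosing; loss of signal versus acetonitrile. Primary screen at 10 uM in duplicate, then concentration-response up to 20 uM for chemicals passing threshold (e.g., 30% inhibition).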

Test [9] has as its target human CYP2D6, CYP2D6 (gene 1565) (UniProt P10635). In words: NVS_ADME_hCYP2D6: NovaScreen (NVS) CYP450-related Enzyme Activity (ADME) Assay for human CYP2D6 (AID 2283107; active = hit-call score of the fitted dose curve at least 0.9, where 1 is the maximum). An outline of the steps: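 Fluorescence readout of recombinant CYP2D6 (insect-cell derived) activity after 1 h incubation with test chemical. Acetonitrile served as baseline, loss-of-signal direction. Single-concentration duplicate screening at 10 uM preceded concentration-response retesting.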

Test [10] concerns the target human CYP2C9, CYP2C9 (gene 1559) (UniProt P11712). Briefly: NVS_ADME_hCYP2C9: NovaScreen (NVS) CYP450-related Enzyme Activity (ADME) Assay for human CYP2C9 (AID 2283108; active = hit-call score of the fitted dose curve at least 0.9, where 1 is the maximum). The procedure, abridged: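 Fluorescence readout of CYP2C9 activity (SF9-expressed human enzyme) at 0.75 h. The primary screen used 10 uM in duplicate, with concentration-response follow-up for actives; acetonitrile was the negative control.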

In test [11] the target is human CYP4F12, CYP4F12 (gene 66002) (UniProt Q9HCS2). Briefly: NVS_ADME_hCYP4F12: NovaScreen (NVS) CYP450-related Enzyme Activity (ADME) Assay for human CYP4F12 (AID 2283111; active = hit-call score of the fitted dose curve at least 0.9, where 1 is the maximum). The procedure, abridged:
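Cell-free fluorescence assay of recombinant human CYP4F12 activity on a specific substrate, read 0.5 h after dosing. Primary screen in duplicate at 10 uM, then concentration series for actives; loss of signal fitted against acetonitrile negative control.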

Test [12] has as its target Cytochrome P450 2C19 (Homo sapiens) (UniProt P33261). Briefly: NVS_ADME_hCYP2C19: NovaScreen (NVS) CYP450-related Enzyme Activity (ADME) Assay for human CYP2C19 (AID 2283113; active = hit-call score of the fitted dose curve at least 0.9, where 1 is the maximum;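 note: potency for inhibition seen as loss of fluorescent signal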). The procedure, abridged:
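Compounds first screened in duplicate at 10 uM, then confirmed in concentration series. Insect-cell-expressed human CYP2C19 turned over a fluorogenic substrate, and fluorescence was read after 1 h. Inhibition taken as signal loss relative to acetonitrile.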

For test [13], the target named is human CYP19A1, CYP19A1 (gene 1588) (UniProt P11511). In words: NVS_ADME_hCYP19A1: NovaScreen (NVS) CYP450-related Enzyme Activity (ADME) Assay for human CYP19A1 (AID 2283098; active = hit-call score of the fitted dose curve at least 0.9, where 1 is the maximum). The procedure, abridged: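 Biochem, cell-free; recombinant enzyme + specific substrate; fluorescence intensity at 0.5 h post-dose; 10 uM duplicate primary, conc. series for actives; acetonitrile = negative control/baseline; positive and negative controls on every plate.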
Chain of human CYP19A1, CYP19A1 (gene 1588) (P11511 whole entry, looked up): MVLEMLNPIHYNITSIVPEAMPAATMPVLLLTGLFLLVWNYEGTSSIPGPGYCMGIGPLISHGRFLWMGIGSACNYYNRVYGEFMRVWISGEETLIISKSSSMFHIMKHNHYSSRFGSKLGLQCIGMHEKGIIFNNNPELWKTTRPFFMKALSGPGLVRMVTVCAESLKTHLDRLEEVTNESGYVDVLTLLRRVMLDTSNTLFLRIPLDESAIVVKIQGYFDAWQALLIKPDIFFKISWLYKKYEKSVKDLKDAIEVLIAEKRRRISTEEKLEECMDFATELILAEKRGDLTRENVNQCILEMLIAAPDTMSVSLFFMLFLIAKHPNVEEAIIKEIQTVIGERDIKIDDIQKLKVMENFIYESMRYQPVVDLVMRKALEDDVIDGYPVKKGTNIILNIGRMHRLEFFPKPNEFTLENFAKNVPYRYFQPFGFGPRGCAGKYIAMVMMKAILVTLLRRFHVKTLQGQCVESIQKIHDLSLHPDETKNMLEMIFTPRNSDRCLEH

Chain of human CYP2C9, CYP2C9 (gene 1559) (P11712 whole entry, looked up): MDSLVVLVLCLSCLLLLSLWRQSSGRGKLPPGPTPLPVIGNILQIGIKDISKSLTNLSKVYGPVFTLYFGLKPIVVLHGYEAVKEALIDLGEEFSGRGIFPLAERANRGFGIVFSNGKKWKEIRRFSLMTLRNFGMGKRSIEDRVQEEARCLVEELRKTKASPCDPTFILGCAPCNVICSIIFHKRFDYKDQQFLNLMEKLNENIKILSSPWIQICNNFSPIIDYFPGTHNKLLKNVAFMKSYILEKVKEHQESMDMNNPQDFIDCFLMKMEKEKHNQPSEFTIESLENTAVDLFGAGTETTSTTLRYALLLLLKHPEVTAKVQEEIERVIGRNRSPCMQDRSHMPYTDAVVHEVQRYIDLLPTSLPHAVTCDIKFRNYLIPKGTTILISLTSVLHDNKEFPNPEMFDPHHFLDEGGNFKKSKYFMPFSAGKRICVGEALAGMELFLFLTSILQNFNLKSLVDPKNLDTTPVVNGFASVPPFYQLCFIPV
Chain of human CYP2D6, CYP2D6 (gene 1565) (P10635 whole entry, looked up): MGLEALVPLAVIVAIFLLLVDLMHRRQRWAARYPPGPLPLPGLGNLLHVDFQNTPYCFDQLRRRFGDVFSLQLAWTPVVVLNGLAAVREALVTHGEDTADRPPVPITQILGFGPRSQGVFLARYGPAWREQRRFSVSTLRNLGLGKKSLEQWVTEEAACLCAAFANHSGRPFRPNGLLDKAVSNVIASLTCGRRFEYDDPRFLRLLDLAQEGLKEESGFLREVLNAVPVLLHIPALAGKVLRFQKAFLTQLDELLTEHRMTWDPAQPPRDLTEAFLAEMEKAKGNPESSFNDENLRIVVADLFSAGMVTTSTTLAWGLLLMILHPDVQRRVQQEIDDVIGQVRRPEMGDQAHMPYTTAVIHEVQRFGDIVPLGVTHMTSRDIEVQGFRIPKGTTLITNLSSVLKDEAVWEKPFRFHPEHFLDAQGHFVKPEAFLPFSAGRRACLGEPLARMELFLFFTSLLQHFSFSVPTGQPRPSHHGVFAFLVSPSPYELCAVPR
Chain of E-selectin (Homo sapiens) (P16581 whole entry, looked up): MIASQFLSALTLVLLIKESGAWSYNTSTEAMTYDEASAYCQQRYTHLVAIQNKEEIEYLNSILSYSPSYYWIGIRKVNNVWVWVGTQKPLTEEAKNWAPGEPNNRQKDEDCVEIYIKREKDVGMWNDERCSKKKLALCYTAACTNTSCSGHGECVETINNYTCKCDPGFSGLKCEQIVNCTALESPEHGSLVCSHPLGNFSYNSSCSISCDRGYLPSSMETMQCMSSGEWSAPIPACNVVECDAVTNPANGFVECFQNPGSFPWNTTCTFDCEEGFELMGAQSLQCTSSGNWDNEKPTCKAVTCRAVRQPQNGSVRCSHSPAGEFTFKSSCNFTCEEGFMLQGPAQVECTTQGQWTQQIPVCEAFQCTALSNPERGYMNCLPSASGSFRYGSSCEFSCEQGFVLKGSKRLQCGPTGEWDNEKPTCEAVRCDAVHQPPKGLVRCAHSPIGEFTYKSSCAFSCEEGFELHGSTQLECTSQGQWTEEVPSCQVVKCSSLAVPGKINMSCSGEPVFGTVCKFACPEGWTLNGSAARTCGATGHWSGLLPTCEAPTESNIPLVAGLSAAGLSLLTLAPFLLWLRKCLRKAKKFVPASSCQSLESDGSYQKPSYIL
Chain of human CYP1A1, CYP1A1 (gene 1543) (P04798 whole entry, looked up): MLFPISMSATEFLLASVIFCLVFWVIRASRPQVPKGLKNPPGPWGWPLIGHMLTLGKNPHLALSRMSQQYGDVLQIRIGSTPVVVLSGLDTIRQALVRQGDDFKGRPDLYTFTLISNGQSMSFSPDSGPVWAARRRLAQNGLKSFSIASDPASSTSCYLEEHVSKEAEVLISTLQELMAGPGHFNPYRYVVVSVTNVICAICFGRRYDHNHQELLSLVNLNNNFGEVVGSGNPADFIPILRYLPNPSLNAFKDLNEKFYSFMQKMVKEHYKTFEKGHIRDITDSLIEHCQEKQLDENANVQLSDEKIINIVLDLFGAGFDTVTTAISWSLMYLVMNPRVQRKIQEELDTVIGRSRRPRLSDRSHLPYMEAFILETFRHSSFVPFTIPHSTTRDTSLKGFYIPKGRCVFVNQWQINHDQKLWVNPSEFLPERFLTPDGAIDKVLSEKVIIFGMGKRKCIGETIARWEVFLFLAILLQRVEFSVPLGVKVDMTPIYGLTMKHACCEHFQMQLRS
Chain of human CYP2J2, CYP2J2 (gene 1573) (P51589 whole entry, looked up): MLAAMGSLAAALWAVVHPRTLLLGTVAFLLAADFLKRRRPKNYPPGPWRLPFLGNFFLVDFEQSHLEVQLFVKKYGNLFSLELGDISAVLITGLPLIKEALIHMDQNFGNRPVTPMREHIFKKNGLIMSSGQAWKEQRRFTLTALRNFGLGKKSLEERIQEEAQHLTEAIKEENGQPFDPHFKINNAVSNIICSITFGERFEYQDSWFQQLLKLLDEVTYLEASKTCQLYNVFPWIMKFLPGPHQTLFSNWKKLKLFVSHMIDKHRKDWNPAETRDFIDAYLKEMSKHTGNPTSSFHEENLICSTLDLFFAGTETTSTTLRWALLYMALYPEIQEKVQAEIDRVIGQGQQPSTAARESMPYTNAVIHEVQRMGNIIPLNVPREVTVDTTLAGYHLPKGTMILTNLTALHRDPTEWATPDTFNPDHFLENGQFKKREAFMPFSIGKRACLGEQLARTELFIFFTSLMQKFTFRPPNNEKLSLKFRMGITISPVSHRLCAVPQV
Chain of human CYP4F12, CYP4F12 (gene 66002) (Q9HCS2 whole entry, looked up): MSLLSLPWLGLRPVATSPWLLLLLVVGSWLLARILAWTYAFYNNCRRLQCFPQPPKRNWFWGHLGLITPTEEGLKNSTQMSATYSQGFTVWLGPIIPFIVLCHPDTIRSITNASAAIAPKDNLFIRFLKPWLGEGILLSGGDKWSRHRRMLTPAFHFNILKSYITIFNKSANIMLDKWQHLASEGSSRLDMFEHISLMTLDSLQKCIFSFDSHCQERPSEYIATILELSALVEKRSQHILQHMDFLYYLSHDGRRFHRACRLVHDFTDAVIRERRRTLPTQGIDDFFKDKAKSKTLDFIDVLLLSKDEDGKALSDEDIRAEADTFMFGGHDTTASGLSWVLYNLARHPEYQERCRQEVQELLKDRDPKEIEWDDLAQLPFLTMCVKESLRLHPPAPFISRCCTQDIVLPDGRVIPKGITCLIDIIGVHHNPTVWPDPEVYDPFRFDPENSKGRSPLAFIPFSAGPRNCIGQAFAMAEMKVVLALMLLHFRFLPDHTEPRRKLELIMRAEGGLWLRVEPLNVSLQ

Take `CS/C(C)=N/OC(=O)N(C)SN(C)C(=O)O/N=C(\C)SC`: the AC50 with CD69, CD69 (gene 969) was 31.7 µM (active); in test [1], 30.1 µM (active); in test [2], 31.4 µM (active); in [3], 35.6 µM (active); in test [4], 8.27 µM (active); in test [5] it was 16 µM (active). Besides, the AC50 in test [6] is 28.4 µM (active); in test [7], 10 µM (active); in test [8] it was 2.79 µM (active); in test [9], 0.934 µM (active); in test [10], 5.64 µM (active); in test [12], 3.43 µM (active). Moreover, the call in test [11] was inactive.
On to `N#Cc1cc(Br)c(O)c(Br)c1`, for which the AC50 with CD69, CD69 (gene 969) is 26.4 µM (active); in test [4] it was 14.4 µM (active); in test [5], 30.5 µM (active); in test [6], 20 µM (active). The result in test [1], in [2], in [3] and in test [9] was inactive.
Turning to `C=CCC1=C(C)[C@@H](OC(=O)[C@@H]2[C@@H](C=C(C)C)C2(C)C)CC1=O`, the AC50 in the test with CD69, CD69 (gene 969) is 36.5 µM (active); in [1] it was 33.2 µM (active); in [2] it was 27.4 µM (active); in [3], 38.9 µM (active); in test [4] it was 32.4 µM (active); in test [5], 25.3 µM (active). In addition, the AC50 in test [6] is 29.2 µM (active); in test [9] it was 10 µM (active); in [10] it was 5.73 µM (active); in test [12], 6.39 µM (active).
In the case of `CCNc1nc(Cl)nc(NC(C)C)n1`, the outcome in the test with CD69, CD69 (gene 969) was “inactive”; in [1], “inactive”; in test [3] it was “inactive”; in test [4], “inactive”; in [5] it was “inactive”; in test [6], “inactive”. Moreover, the molecule was classed as inactive in test [13] and in test [7]. Further, the results for the AC50 in test [2] and in test [12] were 13.9 µM (active) and 10 µM (active), respectively.
In the case of `N#Cc1nn(-c2c(Cl)cc(C(F)(F)F)cc2Cl)c(N)c1S(=O)C(F)(F)F` (stereo not given), the AC50 with CD69, CD69 (gene 969) is 25.6 µM (active); in test [1] it was 30 µM (active); in test [2] it was 29.8 µM (active); in test [3], 35 µM (active); in test [4] it was 5.04 µM (active); in [5] it was 27.8 µM (active). The results for the AC50 in [6], in test [10] and in [12] were 34 µM (active), 1.14 µM (active) and 0.751 µM (active), respectively.
